Screening results deposited in PubChem by The Scripps Research Institute Molecular Screening Center.
MITF primary: inhibitors of human MITF. 650,000 compounds, 0.91% hits. inhibition, % at 2.6 µM. O75030. AlphaScreen MITF homodimerization, bead proximity signal. AID 1259374; in the data active = inhibition above about 50%
TEAD-YAP block: TEAD-YAP interaction inhibition; inhibition, % at 9.12 µM; 640,000 compounds, 1.4% hits; AID 1259422; HEK-TIYL cells, TEAD-Gal4/YAP UAS-luciferase luminescence; in the data active = inhibition above about 32%
GPR151 ag: activators of human GPR151 | Q8TDV0 | PathHunter beta-arrestin GPR151 cells, luminescence | activation, % at 11.2 µM | 650,000 compounds, 1% hits | AID 1508602; in the data active = activation above about 4.9%
FBW7 activator: human FBW7 E3 ligase activation, primary screen; 650,000 compounds, 0.13% hits; normalized activity (activation), % at 26.1 µM; AID 1259310; AlphaScreen FBW7–phospho-cyclin E peptide binding, activator screen; in the data active = normalized activity above about 1.9%;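 note: purified mutant Fbw7 with reduced substrate affinity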
Target sequence (Q969H0 whole entry, looked up): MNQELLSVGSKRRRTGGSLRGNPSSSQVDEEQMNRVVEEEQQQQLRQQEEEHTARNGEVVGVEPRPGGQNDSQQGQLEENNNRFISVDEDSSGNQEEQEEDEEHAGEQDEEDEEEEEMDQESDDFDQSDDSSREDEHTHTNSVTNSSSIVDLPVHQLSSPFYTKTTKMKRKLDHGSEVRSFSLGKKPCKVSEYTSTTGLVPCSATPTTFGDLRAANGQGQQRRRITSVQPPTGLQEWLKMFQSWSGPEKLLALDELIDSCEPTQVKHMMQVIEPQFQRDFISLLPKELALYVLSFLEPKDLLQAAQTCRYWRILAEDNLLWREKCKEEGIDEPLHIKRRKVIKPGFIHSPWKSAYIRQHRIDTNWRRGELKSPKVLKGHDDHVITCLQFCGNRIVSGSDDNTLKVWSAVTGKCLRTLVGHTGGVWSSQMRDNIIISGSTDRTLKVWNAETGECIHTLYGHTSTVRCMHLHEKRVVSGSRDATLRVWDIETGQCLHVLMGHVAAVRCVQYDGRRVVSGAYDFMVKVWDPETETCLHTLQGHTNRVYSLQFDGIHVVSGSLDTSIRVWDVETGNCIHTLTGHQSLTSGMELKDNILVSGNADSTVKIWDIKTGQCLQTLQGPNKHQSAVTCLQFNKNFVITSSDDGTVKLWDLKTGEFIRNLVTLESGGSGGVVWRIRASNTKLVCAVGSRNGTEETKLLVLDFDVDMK
GPR151 confirm: confirmation of human GPR151 activators. AID 1508609. shares compounds with GPR151 ag. 6,700 tested, under 10 active. activation, % at 11.2 µM. GPR151 PathHunter beta-arrestin cells, luminescence, 90 min; % of EA-reagent control over plate median;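 active = mean percent activation across replicates above the confirmation screen cutoff of 4.91%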
GPR119 ag: activates human GPR119 in a GPR151 counter-screen; shares compounds with GPR151 ag; GPR119 PathHunter beta-arrestin cells, luminescence, 90 min; 0 = compound-well median, 100 = enzyme-acceptor control; 6,700 compounds, 0.3% hits; AID 1508611; activation, % at 11.2 µM;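 active = mean percent activation in the counterscreen above 29.09%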;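 note: counterscreen on off-target GPR119 to flag nonselective hits from the GPR151 activator screen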
Each line names hits and unclear results; the compound was inactive in the other large screens (follow-up assays come after a bar, where shown). The list is not random: actives were taken first. Their share in the collection is about 3.4%.

O=C(Nc1ccc2[nH]ncc2c1)c1ccc(O[C@H]2CCNC2)nc1	none
CC1CN(CCOCCOc2c(Cl)cccc2Cl)CC(C)O1 (centres undefined)	GPR151 ag 8.4 | GPR151 confirm inactive | GPR119 ag inactive
COc1ccc(Cc2nn3c(-c4ccc(C)cc4)nnc3s2)cc1	GPR151 ag 6.4 | GPR151 confirm inactive | GPR119 ag inactive
COc1cc(NS(=O)(=O)c2cc(C(=O)O)ccc2OC)cc(OC)c1	GPR151 ag 9.2 | GPR151 confirm inactive | GPR119 ag inactive
Cc1ccsc1/C=C(\C#N)C(=O)NCc1cccnc1	GPR151 ag 12 | GPR151 confirm inactive | GPR119 ag inactive
CCOC(=O)c1c(C)oc(NC(=O)CSc2nnnn2C)c1C(=O)OCC	none
CC(/C=N/NC(=O)c1cccnc1)c1ccccc1 (centres undefined)	none
Cn1c(SCC(=O)N(C2CCCCC2)C2CCS(=O)(=O)C2)nnc1C(F)(F)F (centres undefined)	none
COC(=O)c1ccc(OCC2c3cc(OC)c(OC)cc3CCN2C(=O)Cc2ccc(F)cc2)cc1 (centres undefined)	none
CCCOc1ccc2c3c(c(=O)oc2c1)CCC3	GPR151 ag 7.9 | GPR151 confirm inactive | GPR119 ag inactive
CC12CC3CC(C)(C1)CC(CNC(=O)COc1ccccc1)(C3)C2	none
CCOC(=O)c1cc2occc2n1CC(=O)N1CCCC1	GPR151 ag 7.4 | GPR151 confirm inactive | GPR119 ag inactive
CC(C)Nc1ncnc2c1c(-c1ccccc1)cn2-c1ccc(Br)cc1	GPR151 ag 5.4 | GPR151 confirm inactive | GPR119 ag inactive
COc1ccc(CNC(=O)CCc2c(C)nc3c(c(C)nn3C(C)(C)C)c2C)cc1	GPR151 ag 7.2 | GPR151 confirm inactive | GPR119 ag inactive
Cc1c(C(=O)Nc2ccc(NC(=O)c3ccco3)c(Cl)c2)cccc1[N+](=O)[O-]	GPR151 ag 7.3 | GPR151 confirm inactive | GPR119 ag inactive
Cc1cc(Cl)ccc1N(CC(=O)NCCSc1ccc(Cl)cc1)S(=O)(=O)c1ccccc1	none
CCN(CC)C(=O)C1CCCN(c2nc(NC3CC3)c3ncn(C4CCCCC4)c3n2)C1 (centres undefined)	none
COc1cc(OC)cc(-c2nc(-c3ccccc3)no2)c1	none
Cc1ccc(NS(=O)(=O)c2ccc(NC(=O)CCCOc3ccccc3)cc2)cc1	GPR151 ag 6.7 | GPR151 confirm inactive | GPR119 ag inactive
Cc1ccccc1/C(O)=C/C(=O)C(F)(F)F	none
Cc1ccc(Cc2cnc(NC(=O)COc3ccccc3C)s2)cc1	none
COC(=O)c1cc(NS(=O)(=O)c2ccc3ccccc3c2)ccc1Cl	GPR151 ag 5.0 | GPR151 confirm inactive | GPR119 ag inactive
CCN(CC)c1ccc(NC(=O)C2CC3CCCN3C23C(=O)Nc2ccccc23)c(C)c1 (centres undefined)	GPR151 ag 5.4 | GPR151 confirm inactive | GPR119 ag inactive
O=C(c1ccco1)N1CCC(Cn2c(COc3ccccc3)nc3ccccc32)CC1	GPR151 ag 7.5 | GPR151 confirm inactive | GPR119 ag inactive
CCN(CC)C(=O)C1(O)C2C=CC=CC2=NC(=O)N1c1ccccc1 (centres undefined)	none
O=C(Nc1nnc(-c2ccc(Cl)cc2)o1)c1cccc(C(F)(F)F)c1	none (no result: MITF primary, TEAD-YAP block, FBW7 activator)
CC(CCc1ccccc1)NC(=O)Cn1nc(Cc2ccncc2)c2ccccc2c1=O (centres undefined)	GPR151 ag 5.8 | GPR151 confirm inactive | GPR119 ag inactive
CCOC(=O)C1=C(C)N=c2s/c(=C\c3ccc(C)cc3)c(=O)n2C1c1ccccc1OC (centres undefined)	GPR151 ag 8.6 | GPR151 confirm inactive | GPR119 ag inactive
COc1ccc(Nc2nc(NCCCN3CCOCC3)c3cc(OC)c(OC)cc3n2)cn1	none
CCCCN(CC)c1cnn(-c2ccccc2)c(=O)c1N	GPR151 ag 9.2 | GPR151 confirm inactive | GPR119 ag inactive
COc1ccc(O[C@H]2C=C[C@@H](c3ccccc3)O[C@@H]2CO/N=C2/[C@H]3CCn4c(=O)n(-c5ccccc5)c(=O)n4[C@H]3[C@H](O)[C@@H]3O[C@H]23)cc1	GPR151 ag 6.7 (no result: TEAD-YAP block) | GPR151 confirm inactive | GPR119 ag inactive
COC(=O)C(NC(=O)c1ccc(Br)cc1)c1ccccc1 (centres undefined)	GPR151 ag 9.0 | GPR151 confirm inactive | GPR119 ag inactive
CC1CCCC(NCc2c(C(=O)O)n(Cc3ccccc3Cl)c3ccccc23)C1C (centres undefined)	none
O=C(NCCC1=CCCCC1)c1cc(Sc2ccc(F)cc2)nc2ccccc12	none
Cc1ccc(C2C=C(c3ccc(Br)cc3)Nc3nc4ccccc4n32)cc1 (centres undefined)	GPR151 ag 5.9 | GPR151 confirm inactive | GPR119 ag inactive
O=C(O)C1CSC(c2ccsc2)N1 (centres undefined)	GPR151 ag 5.3 | GPR151 confirm inactive | GPR119 ag inactive
O=C(c1ccco1)N1CCc2ccc(NC(=O)C3(c4ccccc4)CCOCC3)cc21	GPR151 ag 8.4 | GPR151 confirm inactive | GPR119 ag inactive
Cc1ccc(C(=O)N/C(=C\c2ccco2)C(=O)Nc2ccccc2)cc1C	GPR151 ag 5.6 | GPR151 confirm inactive | GPR119 ag inactive
CCCN(CCC)C(=O)CSc1nc2nc(C)c(Cc3ccccc3C)c(C)n2n1	GPR151 ag 5.0 | GPR151 confirm inactive | GPR119 ag inactive
O=C(COc1ccc(Cl)cc1Cl)OCc1ccco1	GPR151 ag 6.5 | GPR151 confirm inactive | GPR119 ag inactive
COc1ccc(OC)c(C2=NNC(=NCc3ccc4c(c3)OCO4)SC2)c1	GPR151 ag 5.6 | GPR151 confirm inactive | GPR119 ag inactive
COc1ccc(NS(=O)(=O)c2ccc(N/C=C\C(=O)c3ccccc3)cc2)nn1	GPR151 ag 7.2 | GPR151 confirm inactive | GPR119 ag inactive
COc1ccc(/C=N/Nc2ccc(S(=O)(=O)O)cc2)cc1	none
CCN1C(=O)/C(=C/c2cc(C)n(C3CCCC3)c2C)C(=O)NC1=S	GPR151 ag 6.3 | GPR151 confirm inactive | GPR119 ag inactive
CCN(CC)CCNC(=O)c1ccc2c(c1)N(CC)CCS2	none
CN1CCC(N(C(=O)CCC(=O)O)C2CC2)CC1	GPR151 ag 8.8 | GPR151 confirm inactive | GPR119 ag inactive
CCOC(=O)c1oc2ccc(Br)cc2c1CSc1nnnn1C	none
O=C(NCCCC1CCCC1)c1cc(COc2cccc3cnccc23)on1	GPR151 ag 5.2 | GPR151 confirm inactive | GPR119 ag inactive
CCOc1ccc(N(CC)C(=O)C(=O)Nc2ccc3nc4n(c(=O)c3c2)CCCCC4)cc1	GPR151 ag 11 | GPR151 confirm inactive | GPR119 ag inactive
Nc1c(C(=O)Nc2ccc(Br)cc2)sc2nc3c(cc12)C(=O)CCC3	none
CSCCC(C(=O)Nc1ccc(C)cc1C)N1C(=O)C2C3c4ccccc4C(c4ccccc43)C2C1=O (centres undefined)	none
Cc1ccnc(Nc2ccc(N3CCN(C(=O)C4CCCCC4)CC3)nn2)c1	none
NCC(c1cccs1)S(=O)(=O)c1ccccc1 (centres undefined)	none (no result: MITF primary, TEAD-YAP block, FBW7 activator)
Cc1cccc(NC(=O)CCN2CCN(C/C=C/c3ccccc3)CC2)c1	GPR151 ag 4.9 | GPR151 confirm inactive | GPR119 ag inactive
